# FEN1 inhibitor: qHTS Assay for the Inhibitors of Human Flap endonuclease 1 (FEN1); P39748; Recombinant FEN1 flap cleavage, fluorescence, 15 min; Potency, µM (series often up to 114 µM), inactives show at the highest dose activity change, negative = inhibition, actives largely listed as inhibitors; 390,000 tested, 0.35% active; AID 588795, 2011; also: potency is read from the fitted curve at half-maximal effect; % is scaled to controls: 0 for no effect and ±100 for the full control effect; nearly all actives have a fitted effect of over 65% in size
#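 Quantitative HTS format: each compound was titrated, incubated with 10 nM nuclease for 15 min at room temperature, then challenged with flap substrate at 50 nM final. Signal change over 15 min gave concentration–effect curves.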
# Pol kappa inh-1: qHTS for Inhibitors of Polymerase Kappa; DNA polymerase kappa (Homo sapiens), Q9UBT6; purified Pol kappa, fluorescent DNA synthesis assay, 10 min; Potency, µM (top dose mostly 107 µM), without a hit: at the highest dose activity, negative = inhibition, most hits filed as inhibitors; 400,000 tested, 0.53% active; AID 588579, 2011; also: potency is read from the fitted curve at half-maximal effect; % is scaled to controls: 0 for no effect and ±100 for the full control effect
#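 Enzyme at 10 nM met test compounds for 15 min at room temperature. Substrate addition (50 nM final) began the reaction, which was monitored by fluorescence at 0 and 10 min.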
# POLI inh: qHTS for Inhibitors of Polymerase Iota | Potency, µM (highest dose often 115 µM), without a hit: at the highest dose activity, negative = inhibition, usual class: inhibitors | DNA polymerase iota (Homo sapiens), Q9UNA4 | 390,000 tested, 1% active | AID 588590, 2011 | Pol iota fluorescent replication assay, 10 min; also: potency is read from the fitted curve at half-maximal effect
#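 Fluorescent replication assay read twice, at 0 min and 10 min after adding 50 nM (final) substrate. Enzyme (10 nM) and compounds were first incubated 15 min at room temperature; enzyme-free buffer wells were negative controls.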
# POLB inh: qHTS Assay for Inhibitors of DNA Polymerase Beta; P06746; Pol beta primer extension/strand displacement, fluorescence kinetic; Potency, µM (titrated, usually from 114 µM), for the others: at the highest dose activity change, negative = inhibition, most hits filed as inhibitors; 340,000 tested, 1.3% active; also: potency is read from the fitted curve at half-maximal effect; % is scaled to controls: 0 for no effect and ±100 for the full control effect
#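 Values derive from four-parameter Hill fits of normalized kinetic data: reads at 0 and 10 min following addition of 50 nM substrate to 10 nM Pol beta preincubated 15 min with compound.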
# WRN helicase inh: qHTS for Inhibitors of WRN Helicase; Potency, µM (highest dose often 114 µM), inactives show at the highest dose activity change, negative = inhibition, most hits filed as inhibitors; Bifunctional 3'-5' exonuclease/ATP-dependent helicase WRN (Homo sapiens), Q14191; WRN helicase unwinding, fluorescent forked duplex, kinetic; 360,000 tested, 0.46% active; also: potency is read from the fitted curve at half-maximal effect; % is scaled to controls: 0 for no effect and ±100 for the full control effect; nearly all actives have a fitted effect of over 55% in size
#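 Kinetic fluorescence helicase assay: unwinding of a quenched forked DNA duplex (100 nM final) with 2 mM ATP final raises red fluorescence (525/598 nm). Compounds sat 15 min at room temperature with 20 nM WRN beforehand.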
# Pol eta inh-1: qHTS for Inhibitors of Polymerase Eta; DNA polymerase eta (Homo sapiens), Q9Y253; recombinant Pol eta, fluorescent DNA replication assay; Potency, µM (series often up to 114 µM), without a hit: at the highest dose activity change, negative = inhibition, actives largely listed as inhibitors; 390,000 tested, 1.2% active; also: potency is read from the fitted curve at half-maximal effect; % is scaled to controls: 0 for no effect and ±100 for the full control effect
# Target sequence (Q9Y253 whole entry, looked up): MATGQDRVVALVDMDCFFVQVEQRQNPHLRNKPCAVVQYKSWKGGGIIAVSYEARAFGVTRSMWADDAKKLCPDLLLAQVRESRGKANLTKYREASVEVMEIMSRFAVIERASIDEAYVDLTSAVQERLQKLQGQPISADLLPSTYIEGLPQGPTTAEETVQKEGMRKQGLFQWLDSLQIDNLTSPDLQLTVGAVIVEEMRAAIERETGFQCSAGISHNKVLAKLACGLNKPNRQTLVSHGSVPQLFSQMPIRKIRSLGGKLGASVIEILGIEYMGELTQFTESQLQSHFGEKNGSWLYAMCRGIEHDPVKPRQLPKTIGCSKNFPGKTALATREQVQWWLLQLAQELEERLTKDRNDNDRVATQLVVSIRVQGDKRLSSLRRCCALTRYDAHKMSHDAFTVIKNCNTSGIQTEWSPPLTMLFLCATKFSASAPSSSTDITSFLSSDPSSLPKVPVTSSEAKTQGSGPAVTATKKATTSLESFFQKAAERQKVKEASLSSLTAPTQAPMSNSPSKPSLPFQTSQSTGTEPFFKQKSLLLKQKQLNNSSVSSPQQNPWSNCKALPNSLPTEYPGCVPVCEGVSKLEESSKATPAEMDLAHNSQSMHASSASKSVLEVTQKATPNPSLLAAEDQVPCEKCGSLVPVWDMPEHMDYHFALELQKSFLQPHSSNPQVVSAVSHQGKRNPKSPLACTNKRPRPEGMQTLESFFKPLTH
#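 Fluorescent replication assay: 50 nM final substrate added after a 15 min room-temperature compound preincubation with 10 nM enzyme. Signal taken at 0 min and again at 10 min.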
# Pol iota confirm: qHTS for Inhibitors of Polymerase Iota: Confirmatory Assay for Cherry-picked Compounds; shares compounds with Pol kappa inh-1; 1,500 tested, 77% active; Pol iota primer extension, TAMRA/BHQ fluorescence; Potency, µM, most hits filed as inhibitors; also: potency is read from the fitted curve at half-maximal effect
# GALK inh confirm: Confirmation Assay for Inhibitors of Human Galactokinase (GALK); shares compounds with Pol eta inh-1; purified GALK, Kinase-Glo ATP depletion luminescence; Potency, µM (highest dose often 115 µM), for inactives: top-dose activity, negative = inhibition, usual class: inhibitors; 150 tested, 70% active; AID 2015, 2009
# Redox cycling: Confirmatory Assay for Inhibitors of Human Galactokinase (GALK): Phenol-HRP redox assay counterscreen. Potency, µM (top dose mostly 115 µM), for inactives: top-dose activity change, negative = H2O2 signal, usual class: inhibitors. 150 tested, 40% active. Phenol red-HRP H2O2 redox cycling, absorbance 600 nm. shares compounds with Pol eta inh-1
# HEK293 viability: Secondary Assay for Inhibitors of Human Galactokinase (GALK): HEK-293 Cell Viability Assay; shares compounds with Pol eta inh-1; HEK-293 viability, ATP luminescence (CellTiter-Glo), 24/48 h; Potency, µM (series often up to 46.1 µM), inactives show at the highest dose activity change, negative = cytotoxicity, actives largely listed as inhibitors; 170 tested, 10% active; AID 2547, 2010; also: potency is read from the fitted curve at half-maximal effect; % is scaled to controls: 0 for no effect and ±100 for the full control effect
# Pol kappa inh-2: qHTS for Inhibitors of Polymerase Kappa: Confirmatory Assay for Cherry-picked Compounds; AID 720501, 2013; purified Pol-kappa, fluorescent strand-displacement substrate; Potency, µM, hits mostly inhibitors; 920 tested, 76% active; shares compounds with Pol eta inh-1; also: potency is read from the fitted curve at half-maximal effect
# Pol eta inh-2: qHTS for Inhibitors of Polymerase Eta: Confirmatory Assay for Cherry-picked Compounds; shares compounds with Pol eta inh-1; Potency, µM, hits mostly inhibitors; Pol eta primer extension, TAMRA/BHQ fluorescence, 10 min; 2,600 tested, 64% active; also: potency is read from the fitted curve at half-maximal effect
# * hit, by the source's call; ? = inconclusive; · = not tested or not shown; [ ] = remark or other dose. Only some compounds are listed: those with a hit (about 2.4% of all), similar ones and a draw of the others. Calls follow the shape of the dose curve; as a rule, active = well fitted curve in the direction sought with a large enough effect; inconclusive = small, poorly fitted or top-dose-only effect, or another doubt; inactive = no such curve, though single readings can be large; an effect the other way counts as inactive or inconclusive.
SMILES,FEN1 inhibitor,Pol kappa inh-1,POLI inh,POLB inh,WRN helicase inh,Pol eta inh-1,Pol iota confirm,Pol eta inh-2,others
O=C1CCN(CCc2ccccc2)CCN1C(CSc1ccc(Br)cc1)Cc1ccccc1 (stereo unspecified),-2.8%,-7.7%,?,·,·,·,·,·,
Oc1cccc2ccc[n+](CC(O)CBr)c12 (stereo unspecified),-0.4%,-18.5%,37.6%,·,·,·,·,·,
CC(=O)Nc1ccc(N=Cc2c(O)c(C(=O)Nc3ccccc3)cc3ccccc23)cc1,-6.1%,5.0%,7.4%,?,-27.7%[11.6 µM],?,29.9*,75.7*,Pol kappa inh-2=75.2*
O=C(/C=C/c1ccco1)NCC1OCCc2ccccc21 (stereo unspecified),?,35.5µM*,14.1µM*,14.1µM*,56.2µM*,12.6µM*,42.3*,42.6*,
CCn1c2ccccc2c2cc(NC(=O)COC(=O)c3ccc(NC(=O)CC#N)cc3)ccc21,?,22.4µM*,22.4µM*,·,?,?,?,60.1*,
CCOC(=O)c1[nH]c2c(c1C)C(=O)CC(c1ccco1)C2 (stereo unspecified),?,56.2µM*,?,28.2µM*,?,20µM*,67*,60.1*,
COc1ccc(/C=C(\C#N)C(=O)NCCc2ccccc2)cc1OCc1ccccc1,-6.7%,1.9%,10.2%,-2.8%,-3.1%,-20.6%,·,·,
CN(C)/[N+]([O-])=N/Oc1ccc([N+](=O)[O-])cc1[N+](=O)[O-],-3.2%,-21.8%,?,·,·,·,·,·,
O=C(O)c1ccc(/C=C2/SC(=S)N(Cc3ccccc3)C2=O)cc1,8.6%,-3.5%,-18.2%,-28.3%,-3.4%,-16.4%,·,·,
CCN(C(=O)COC(=O)c1cccnc1)c1cccc2ccccc12,-16.9%,-8.0%,-12.3%,·,-8.9%,-2.7%,·,·,
O=C(Nc1cccnc1Cl)c1cnn2c1NC(=C1CC1)C=C2C(F)F,9.7%,-7.1%,-2.9%,·,·,·,·,·,
O=C(CSc1nc(-c2cccc(Cl)c2)nc2cc(=O)[nH]n12)Nc1ccccc1,-33.3%,-34.8%,?,20µM*,·,50.1µM*,59.7*,84.9*,
Cc1ccc(C=C2C(=O)c3ccccc3C2=O)o1,-4.7%,?,22.4µM*,14.1µM*,?,12.6µM*,47.4*,47.8*,Pol kappa inh-2=42.3*
COc1ccc(/C=N/NC(=O)c2ccccc2OC)cc1COc1ccc(C)cc1,-1.6%,-11.1%,13.6%,10.4%,-26.4%,-8.8%,·,·,
Cc1cc(=O)oc2cc(OCc3ccc(C(=O)N4CCN(c5ccc([N+](=O)[O-])cc5)CC4)cc3)ccc12,16.7%,-6.0%[60.1 µM],-12.5%,13.9%,-7.7%,15.2%,·,·,
CCCCCCCCCCCCCCCC[N+](C)(C)Cc1ccccc1,·,2.2%[19.4 µM],·,·,·,·,·,·,
CCCN(C(=O)c1cccc(-n2cccc2)c1)c1c(N)n(Cc2ccccc2)c(=O)[nH]c1=O,-6.5%,28.2µM*,10µM*,·,50.1µM*,11.2µM*,29.9*,42.6*,
C=CCN1C(=O)/C(=C/c2ccc(OC(C)=O)c(OCC)c2[N+](=O)[O-])SC1=S,-20.1%,?,27.6%,?,-34.2%,20µM*,75.2*,67.5*,GALK inh confirm=?;Redox cycling=42.1µM*;HEK293 viability=?
CCc1ccc(C2CC(=O)c3c([nH]c(C(=O)OCC4CCCCC4)c3C)C2)cc1 (stereo unspecified),-4.4%,8.6%,6.4%,0.3%,·,1.7%,·,·,
CC(=O)Nc1ccccc1OCc1cc(=O)n2c3c(sc2n1)CCCC3,-12.6%,6.2%,20.4%,28.2%,·,-14.8%,·,·,
CSc1nc2c(c(=O)n1Cc1ccccc1)SC(C)C2 (stereo unspecified),-11.8%,-2.4%[60.1 µM],-6.2%,-26.0%,-13.1%,-1.4%,·,·,
O=C1NC(=Nc2ccc(O)cc2)S/C1=C/c1ccco1,-1.1%,-33.6%,6.9%,?,-10.3%,-9.8%,·,·,
O=C(O)c1cc(/C=C/C(=O)c2cc(F)ccc2O)c2c(c1)COCO2,-28.3%,?,14.1µM*,?,-24.7%[11.6 µM],22.4µM*,67*,47.8*,
COc1cccc(N=c2oc3ccccc3cc2-c2nc3ccccc3[nH]2)c1,14.7%,-9.9%,?,1.5%,7.6%,-1.0%,·,·,
CCn1c(SCC(=O)N/N=C/C(C)=C/c2ccco2)nnc1-c1ccccc1,-20.5%,?,?,?,?,89.1µM*,59.7*,?,
O=C(O)CSc1cc(C(=O)c2ccccc2O)cn2c(=O)c3c(-c4ccccc4)csc3nc12,?,?,?,44.7µM*,?,14.1µM*,21.2*,26.9*,
CC(=O)Nc1nnc(SCc2cc(=O)c3cc(C)ccc3[nH]2)s1,-11.5%,-2.5%[60.1 µM],79.4µM*,39.8µM*,·,50.1µM*,67*,?,Pol kappa inh-2=16.8*

# Compound activity as filed in PubChem.
